# Assay results from PubChem BioAssay (NCI).
# The panel holds about 83,000 compounds, 20% with a hit somewhere; the sample as a whole holds those more often.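 How to read the values: 0–100, growth inhibition (40 = 60% inhibited); 0, no net growth; -100 to 0, cell death (-40 = 40% of starting cells died; -100 = all dead).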 A number with no mark means an inactive call. Active and inactive are the calls of the source. Rule for the calls: active = growth percent below 10; inactive = the rest.
# Test system: SF-268 CNS
# Assay: NCI-60 one-dose screen, 48 h (100 = growth as untreated, 0 = no growth, -100 = all killed)
# Conditions: 10 µM unless noted
row,SMILES,growth
1,COC(=O)c1ccc(Cn2cnc3c(N)ncnc32)cc1,114%
2,CCOc1nc(-c2ccccc2)cc2c(O)c(C(=O)O)[nH]c(=O)c12,99.2%
3,COc1ccc(Nc2nc(SC)nc(-c3cccc([N+](=O)[O-])c3)c2C#N)cc1,71.6%
4,CN(C)[C@@H]1C(=O)C(C(=O)NCc2nc3[nH]cnc(=S)c3[nH]2)=C(O)[C@@]2(O)C(=O)C3=C(O)c4c(O)cccc4[C@@](C)(O)[C@H]3C[C@@H]12,76.1%
5,CCOC(=O)c1sc2nc(-c3cccc(O)c3)nc(N3CCOCC3)c2c1C,48.9%
6,O=C1/C(=C/c2ccccc2)SC(=S)N1CCc1ccc(O)cc1,85.3%
7,OCC(O)c1nc2ccc3[nH]ncc3c2c2c1CCCC2 (stereo not drawn),-3.77% (active)
8,CC[C@@H]1O[C@H](O[C@@H](c2cnc[nH]2)[C@H](NC(=O)c2nc([C@H](CC(N)=O)NC[C@@H](N)C(N)=O)nc(N)c2C)C(=O)N[C@H](C)[C@H](O)[C@H](C)C(=O)N[C@@H](C(=O)NCCc2nc(-c3nc(C(=O)NCCCCN=C(N)N)cs3)cs2)[C@@H](C)O)[C@H](O[C@@H]2O[C@H](CO)[C@H](O)[C@H](OC(N)=O)[C@@H]2O)[C@H](C)[C@@H]1C,23.1%
9,COc1cc2c(cc1-c1c(C)noc1C)ncc1nc(C3CCC(F)(F)CC3)n([C@H](C)COC(F)F)c12,67.4%
10,O=C1c2c(O)cc(O)cc2-c2c(-c3ccc(O)cc3)oc3cc(O)cc1c23,50.7%
11,CCN1CCN(c2nc(NCCNc3ccnc4cc(Cl)ccc34)c3ccccc3n2)CC1,27.2%
12,O=S(=O)(Nc1ccc(Br)c(Cl)c1)c1ccc(-c2cnc(C3CC3)o2)cc1,50.3%
13,Cc1nn(-c2cc(=O)[nH]c3ccc(Cl)cc23)c(N)c1C#N,102%
14,Clc1ccc2c(NCCCCNc3nc(N4CCOCC4)nc4ccccc34)ccnc2c1,43%
15,CCOc1nc(-c2ccccc2)cc2c(O)c(C(=O)N/N=C/c3ccc(O)cc3O)[nH]c(=O)c12,16.3%
16,O=C(O)c1ccc(NC(=O)c2ccc(-c3cccc([N+](=O)[O-])c3)o2)cc1,98.5%
17,Cc1ccc(NS(=O)(=O)c2ccc(-c3cnc(C4CC4)o3)cc2)cc1C,52%
18,O=c1ccccc(-c2ccc(-c3ccco3)cc2)c1O,11%
19,CC(C)CC1C(=O)N2CCC[C@H]2C2(O)O[C@](NC(=O)C3C=C4c5cccc6[nH]c(Br)c(c56)C[C@H]4N(C)C3)(C(C)C)C(=O)N12 (stereo partly drawn),55.8%
20,C=CC(=O)Nc1cccc(-c2nc(SC)nc(NCCN3CCOCC3)c2C#N)c1,83.8%
21,CC(C)c1c(C(=O)c2ccccc2)c(-c2ccccc2)c(-c2ccc(F)cc2)n1CC[C@@H](O)C[C@@H](O)CC(=O)O,34.7%
22,O=S(=O)(Nc1ccc(NS(=O)(=O)c2ccccc2)c(Cl)c1)c1ccccc1,101%
23,O=C(N=Nc1c(O)[nH]c2ccccc12)c1cc(-c2ccccc2)on1,101%
24,O=C1NC(=S)NC(=O)C1CC(=O)n1c(-c2ccccc2)nc2ccccc21,93.8%
25,Cn1c(O)c(N=NC(=O)c2cc(-c3ccccc3)on2)c2ccccc21,100%
26,CN1CCN(Cc2ccc(NC(=O)c3cncc(C#Cc4cncn5ccnc45)c3)cc2C(F)(F)F)CC1,92.4%

# Test system: SF-295 CNS
# Assay: as above
# Conditions: 10 µM unless noted
row,SMILES,growth
1,c1csc(C2=NN3C(C2)c2ccccc2OC3c2ccncc2)c1 (stereo not drawn),96.1%
2,CC1=CC(C)(C)Nc2ccc(Cc3ccc4c(c3)C(C)=CC(C)(C)N4)cc21,139%
3,CCCCn1c(-c2ccc(C(=O)O/N=C(\N)c3ccc4ccccc4c3)cc2)nc(-c2ccccc2)c1-c1ccccc1,81%
4,O=C(Nc1ccc(Cl)cc1)c1cc2cc(F)ccc2cc1O,31.2%
5,Cn1cc(-c2nonc2-c2cn(C)c3ccc(F)cc23)c2cc(F)ccc21,56.4%
6,CCN(CC)S(=O)(=O)c1ccc(OC)c(NC(=O)c2[nH]c(C)c3c2CCCCC3=O)c1,34.1%
7,COc1cccc(-c2nc3sccn3c2-c2ccnc(NCCCNS(=O)(=O)c3cccc(F)c3)c2)c1,9.57% (active)
8,COc1cc(/C=C/c2cc(/C=C/c3ccc(O)c(OC)c3)n(-c3c(C)cccc3C)c(=O)n2)ccc1O,8.43% (active)
9,COc1cccc(-c2nc(SCC(=O)Nc3ccc(C(=O)/C=C/c4ccc(OC)c(OC)c4)cc3)[nH]c(=O)c2C#N)c1,94.5%
10,Cc1cc(C)c2nc3nc(C)cc(C)c3c(N)c2c1,29.6%
11,FC(F)(F)c1ccc(-c2cn3nc(-c4c[nH]c5ccc(Br)cc45)sc3n2)cc1,95.2%
12,CC(=O)O[C@H]1[C@@H]2OC(=O)C(CSc3ccccc3)[C@@H]2C[C@H]2O[C@]2(C)CC/C=C(\C)CCC[C@@H]1C (stereo partly drawn),49.3%
13,Cc1cc(C)nc(SC2=C(Nc3ccc(O)cc3)C(=O)N(Cc3ccccc3)C2=O)n1,94.8% [40 µM]
14,COC(=O)c1ccc(Cn2cnc3c(N)ncnc32)cc1,109%
15,CCOc1nc(-c2ccccc2)cc2c(O)c(C(=O)O)[nH]c(=O)c12,104%
16,COc1ccc(Nc2nc(SC)nc(-c3cccc([N+](=O)[O-])c3)c2C#N)cc1,69.3%
17,CN(C)[C@@H]1C(=O)C(C(=O)NCc2nc3[nH]cnc(=S)c3[nH]2)=C(O)[C@@]2(O)C(=O)C3=C(O)c4c(O)cccc4[C@@](C)(O)[C@H]3C[C@@H]12,27.1%
18,CCOC(=O)c1sc2nc(-c3cccc(O)c3)nc(N3CCOCC3)c2c1C,81%
19,O=C1/C(=C/c2ccccc2)SC(=S)N1CCc1ccc(O)cc1,97%

row,SMILES,growth
1,OCC(O)c1nc2ccc3[nH]ncc3c2c2c1CCCC2 (stereo not drawn),9.19% (active)
2,COc1cc2c(cc1-c1c(C)noc1C)ncc1nc(C3CCC(F)(F)CC3)n([C@H](C)COC(F)F)c12,49.3%
3,O=C1c2c(O)cc(O)cc2-c2c(-c3ccc(O)cc3)oc3cc(O)cc1c23,29.1%
4,CCN1CCN(c2nc(NCCNc3ccnc4cc(Cl)ccc34)c3ccccc3n2)CC1,-41.9% (active)
5,O=S(=O)(Nc1ccc(Br)c(Cl)c1)c1ccc(-c2cnc(C3CC3)o2)cc1,5.84% (active)
6,Cc1nn(-c2cc(=O)[nH]c3ccc(Cl)cc23)c(N)c1C#N,100%
7,Clc1ccc2c(NCCCCNc3nc(N4CCOCC4)nc4ccccc34)ccnc2c1,-5.21% (active)
8,CCOc1nc(-c2ccccc2)cc2c(O)c(C(=O)N/N=C/c3ccc(O)cc3O)[nH]c(=O)c12,19.3%
9,O=C(O)c1ccc(NC(=O)c2ccc(-c3cccc([N+](=O)[O-])c3)o2)cc1,98.8%
10,Cc1ccc(NS(=O)(=O)c2ccc(-c3cnc(C4CC4)o3)cc2)cc1C,10.3%
11,O=c1ccccc(-c2ccc(-c3ccco3)cc2)c1O,20.5%
12,C=CC(=O)Nc1cccc(-c2nc(SC)nc(NCCN3CCOCC3)c2C#N)c1,106%
13,CC(C)c1c(C(=O)c2ccccc2)c(-c2ccccc2)c(-c2ccc(F)cc2)n1CC[C@@H](O)C[C@@H](O)CC(=O)O,30.7%
14,O=S(=O)(Nc1ccc(NS(=O)(=O)c2ccccc2)c(Cl)c1)c1ccccc1,94.6%
15,O=C(N=Nc1c(O)[nH]c2ccccc12)c1cc(-c2ccccc2)on1,98.2%
16,O=C1NC(=S)NC(=O)C1CC(=O)n1c(-c2ccccc2)nc2ccccc21,96.3%
17,Cn1c(O)c(N=NC(=O)c2cc(-c3ccccc3)on2)c2ccccc21,99.8%
18,CN1CCN(Cc2ccc(NC(=O)c3cncc(C#Cc4cncn5ccnc45)c3)cc2C(F)(F)F)CC1,91.7%
